Screens from PubChem.
Shown are actives, neighbours in structure and some others; about 0.98% of the full set was active somewhere.
PfHsp40 rescue: rescue of PfHsp40-mediated yeast toxicity; S. cerevisiae expressing PfHsp40, growth rescue, ATP luminescence; growth rescue, % at 12.5 µM; hit rate 0.68% among 340,000; AID 504582; in the data active = growth rescue above about 28%, passing the limit was not always enough; inconclusive = no clear call, values can overlap the other calls;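 also: yeast W303a lacking pdr1 and pdr3 grown in galactose medium; growth measured after three days at 30 °C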
Mtb UGM inh: blocks M. tuberculosis UGM enzyme. P9WIQ1. purified UGM, fluorescence polarization probe displacement. inhibition, % at 10 µM. hit rate 0.06% among 320,000; in the data active = inhibition above about 10%, passing the limit was not always enough; inconclusive = no clear call, values can overlap the other calls
Mtb bLac sens: beta-lactam sensitization of Mtb H37Rv; M. tuberculosis H37Rv growth with meropenem, percent inhibition; inhibition, % at 25 µM; hit rate 0.27% among 330,000; AID 434955; call rule not given here;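 also: growth measured after seven days incubation then overnight dye step; 0% = bacteria only wells and 100% = bacteria with antibiotic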
Rv3671c inh: inhibitors of M. tuberculosis serine protease Rv3671c; inhibition, % at 5.96 µM; hit rate 0.048% among 320,000; in the data active = inhibition above about 38%;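 also: extracellular domain of Rv3671c used as enzyme; 0% = enzyme with DMSO and 100% = no enzyme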
Target sequence (P9WHR9 whole entry, looked up, the tested form may be a part): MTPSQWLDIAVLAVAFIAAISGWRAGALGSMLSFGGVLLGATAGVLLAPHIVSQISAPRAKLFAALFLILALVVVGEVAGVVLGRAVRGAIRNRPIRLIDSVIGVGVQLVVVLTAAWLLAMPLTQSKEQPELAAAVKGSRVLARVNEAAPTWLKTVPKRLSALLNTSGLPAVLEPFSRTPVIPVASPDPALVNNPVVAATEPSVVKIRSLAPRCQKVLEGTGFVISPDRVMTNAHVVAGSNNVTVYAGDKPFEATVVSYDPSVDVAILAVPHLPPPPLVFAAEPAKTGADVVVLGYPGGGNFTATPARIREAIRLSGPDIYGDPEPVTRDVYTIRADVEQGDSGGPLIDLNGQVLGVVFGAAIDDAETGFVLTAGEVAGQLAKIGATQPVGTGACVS
FadD28 FP inh: M. tuberculosis FadD28 bisubstrate binding inhibition; FadD28 bisubstrate probe binding, fluorescence polarization; inhibition, % at 12.5 µM; hit rate 0.22% among 360,000; in the data active = inhibition above about 8.5%, passing the limit was not always enough; inconclusive = no clear call, values can overlap the other calls
Yp Topo-I inh: Y. pestis Topo-I inhibition via cleavage products. Y. pestis Topo-I cleavage product accumulation, plate reader. activity, % at 10 µM. hit rate 0.064% among 360,000; in the data active = activity above about 50%, passing the limit was not always enough; inconclusive = no clear call, values can overlap the other calls
An asterisk follows results filed as active; ? = inconclusive; . = no result shown.

SMILES	PfHsp40 rescue	Mtb UGM inh	Mtb bLac sens	Rv3671c inh	FadD28 FP inh	Yp Topo-I inh
COc1ccc(C(=O)COC(=O)/C=C/c2ccccc2)cc1	-0.1	0.3	-1.0	6.0	-0.5	7.2
CC1C(OC(=O)CCC(=O)NC(C)(C)CO)O[C@H]2OC3(C)CC[C@H]4[C@H](C)CCC1C24OO3 (some centres not stated)	121.8*	-0.3	3.0	2.0	0.2	15.9
COCCn1c(C)cc(/C=N/NC(=O)c2cc3ccccc3cc2O)c1C	-0.1	-2.1	-0.9	4.9	10.9*	-10.9
Cc1ccc(CNC(=O)c2ccc3c(=O)n(CC4CCCO4)c(=S)[nH]c3c2)cc1 (configuration not stated)	1.1	3.1	35.6	-12.1	0.7	4.8
Cc1ccc2nc(-c3ccco3)c(CC3CCCCC3)n2c1	.	.	.	.	-0.5	.
CCc1ccc(Nc2nc(N)nc(CSc3nnnn3-c3ccccc3)n2)cc1	0.4	0.5	-2.2	-5.8	-1.5	52.8*
CCCCOC(=O)/C=C/c1ccc(OC(=O)OC)c(OC(=O)OC)c1	286.6*	-2.5	6.6	-5.5	-1.3	-2.4
Cc1ccc2c(c1)S/C(=C\c1cccc[n+]1C)N2CCO	-0.6	-4.4	-3.4	2.3	-2.8	2.1
CCOc1cc(/C=C2\CCCc3c2nc2ccccc2c3C(=O)O)ccc1OC	0.5	44.4*	1.5	-14.1	0.0	-1.8
Cc1ccc(SCCC(=O)N2CCCC2)cc1	41.8*	-1.1	-5.0	6.2	-2.9	-2.0
O=S(=O)(O)c1cccc2cccc(Nc3ccccc3)c12	7.0	-0.9	-9.4	-1.5	80.9*	1.3
COc1ccc(-c2c(N)cnc(C(=O)O)c2C)c(OCc2ccccc2)c1OC	.	.	.	.	-2.1	2.3
Cn1c(CNc2ccc(Cl)cc2)nnc1SCc1ccccc1	142.6*	-1.8	1.8	-0.8	-2.2	0.6
COc1ccc(NC(=O)CNC(=O)c2nn(-c3ccc(OC)cc3OC)c(=O)c3ccccc23)c(OC)c1	-1.0	1.2	2.1	5.5	-0.9	9.7
CCn1c(=O)c2[nH]c(Cl)nc2n(CC)c1=O	.	.	.	.	-3.4	-2.9
CCCc1ccc(Oc2cn[nH]c2-c2ccc(O)c(C)c2O)cc1	83.3*	-0.2	-3.1	-10.5	-4.1	-7.3
CCOC(=O)c1c(-c2ccccc2)oc2ccc(O)cc12	317.8*	0.7	73.2	-12.4	-4.5	-4.5
COc1ccc(CNC(=O)c2sc(=O)n(Cc3cc(C(C)=O)ccc3OC)c2C)cc1	.	.	.	.	-1.5	-0.8
O=C(Nc1ccc(C2=NCCN2)cc1)c1ccc(C(=O)Nc2ccc(C3=NCCN3)cc2)c(Cl)c1	234.3*	1.0	99.8	-14.3	-1.1	0.8
COC(=O)C1=C(C)NC(C)=C(C(=O)OCC(C)C)C1c1ccccc1[N+](=O)[O-] (configuration not stated)	289.0*	-1.0	6.8	2.9	2.4	12.4
COc1cnn(-c2ccc(C)cc2)c(=O)c1SCc1ccccc1	1.2	-1.4	-1.6	-5.1	-3.2	10.5
CN(C)CCNC(=O)c1onc(CSc2ccc(F)c(F)c2)c1C(=O)NCCN(C)C	-1.2	3.7	1.5	-3.2	-0.6	-20.1
CCOC(=O)C1=C(C)NC(C)=C(C(=O)OCC)C1c1cccc([N+](=O)[O-])c1	.	.	.	.	-0.3	17.6
COc1ccccc1S(=O)(=O)N(C)C[C@@H]1OCc2cn(nn2)CCCC(=O)N([C@H](C)CO)C[C@H]1C	.	.	.	.	-0.4	0.7
Cn1c2ccccc2c2cc(/C=N/NC(=O)c3ccc(O)cc3O)ccc21	1.4	-0.2	15.1	25.1	-3.2	-13.0
SMILES	PfHsp40 rescue	Mtb UGM inh	Mtb bLac sens	Rv3671c inh	FadD28 FP inh	Yp Topo-I inh
Oc1ccccc1N=Nc1ccccc1O	31.8*	.	.	.	-0.6	-1.0
O=C(c1cccs1)N(c1cccc(Cl)c1)C1C=CS(=O)(=O)C1 (configuration not stated)	-0.6	-5.4	5.3	-3.9	0.6	-5.3
CCC(C)Sc1ccc(-c2nc3ccccn3c2NCc2ccccc2)cc1OC (configuration not stated)	88.9*	0.3	95.2	-1.8	1.6	-5.9
CCn1c(=O)c(CCC(=O)N2CCN(c3ccccn3)CC2)c(C)c2c(C)nn(-c3ccccc3)c21	44.7*	1.2	3.1	-2.5	-1.1	6.1
COc1ccccc1N1CCN(Cc2ccc(O)c3ncccc23)CC1	-0.2	-0.6	72.1	0.9	-0.5	6.4
COCOc1cccc(CN2CCC2(C)C(=O)Nc2ccc(C)c(O)c2)c1 (configuration not stated)	.	.	.	.	-4.2	20.6
Clc1cc2nc3ccccn3c2cc1Cl	151.8*	2.3	-5.6	-6.8	0.2	5.4
O=C(c1ccc(Cl)cc1)N1CCN(c2ccc(F)cc2)CC1	109.7*	3.9	1.7	-1.8	-1.8	8.7
Cn1c(NCc2cccnc2)nc2cc(-c3ccc(C(=O)N4CCOCC4)cc3)sc2c1=O	.	.	.	.	-2.7	10.6
O=C(NNc1c(Cl)cc(Cl)cc1Cl)c1cccc([N+](=O)[O-])c1	191.8*	2.0	5.2	11.8	-2.0	-5.0
COC(=O)[C@]1(Cc2ccccc2)N[C@H](CN(C)C(=O)c2ccc(C)cc2)[C@@H]2C(=O)N(Cc3ccccc3)C(=O)[C@@H]21	47.4*	.	-2.4	1.4	-0.4	9.1
CC(Sc1ccc(Cl)cc1)C(=O)NCC(c1ccco1)N1CCCCC1 (configuration not stated)	34.5*	1.0	-1.2	1.9	-1.4	10.8
COc1ccc(CNC(=O)C2Cc3c(-c4ccc5c(c4)OCO5)ccnc3O2)cc1OC (configuration not stated)	.	.	.	.	-2.2	20.1
COc1ccccc1-c1nnc(SCC(=O)Nc2oc(C)c3c(C)n[nH]c(=O)c23)n1C	1.3	3.5	-12.5	3.6	0.4	-6.6
CC(=O)Nc1ccc(SCC(=O)Nc2ccccc2N2CCOCC2)cc1	1.1	0.7	-6.0	-4.7	-0.6	-0.2
C[C@H]1CCCCO[C@H](CN(C)Cc2ccccc2)[C@@H](C)CN([C@@H](C)CO)C(=O)c2cc(NC(=O)CCC(F)(F)F)ccc2O1	.	.	.	.	-2.2	-5.7
CSc1ncccc1C(=O)N1CCN(S(=O)(=O)c2ccc3ccccc3c2)CC1	1.2	-0.4	-1.1	-2.9	-0.2	28.0
Cn1cccc1/C=C1/C(=O)NC(=S)N(Cc2ccc(F)cc2)C1=O	-0.9	-0.8	99.1	16.6	44.0*	-3.4
CC(NC(=O)CN1C(=O)NC2(CCCC2)C1=O)c1ccc(Cl)cc1Cl (configuration not stated)	61.4*	0.6	2.7	3.4	-0.1	6.6
CCn1c(CNc2ccc(Cl)cc2)nnc1SCC(=O)NCc1ccccc1	-0.9	2.3	-1.2	2.9	-2.2	-0.1
COc1cc(N=Nc2ccc3ccccc3c2)ccc1O	153.3*	0.7	89.0	1.8	-0.5	-3.8
COC(=O)N1CCCCC1c1cc(C(=O)Nc2ccccc2Cl)no1 (configuration not stated)	.	.	.	.	-2.5	21.6
COc1ccc(-c2cn[nH]c2-c2ccc(OCc3ccccc3)cc2O)cc1	115.2*	1.9	4.8	-3.1	-1.4	2.3
Cc1ccccc1C(=O)NC(=S)Nc1sc2c(c1C#N)CCCC2	71.5*	-1.6	0.5	-2.8	-1.1	-5.4
COc1cc(/C=C2/C(=O)NN(c3ccc(F)cc3)C2=O)cc(Cl)c1O	0.2	-0.2	64.0	-0.8	2.0	1.0
Cc1cccc2sc(NNC(=O)c3ccc(S(=O)(=O)N4CCCC(C)C4)cc3)nc12 (configuration not stated)	355.8*	1.6	-6.0	12.8	?	21.4
